Screening results as filed in PubChem.
rCAG binder = r(CAG) repeat RNA binding; TO-PRO-1 dye displacement fluorescence; inhibition, % at 3 µM; 1.3% of 370,000 active; AID 651821;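 active means inhibition above the plate cutoff, the mean of all test compounds on that plate plus 3 SD, cut at about 35% in these data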;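 further: 0% = DMSO alone and 100% = 100 µM mitoxantrone as full dye displacement; higher means more dye released from RNA so lower well fluorescence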
LEDGF integ inh = blocks HIV-1 LEDGF/p75-dependent DNA integration. TR-FRET IN-LEDGF/p75 DNA integration, Eu/Cy5. inhibition, % at 3.7 µM. 0.64% of 370,000 active. AID 743269;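 active means inhibition above the screen-wide mean plus 3 SD, cut at about 13% in these data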;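 further: signal is the Cy5 over europium emission ratio at 671 and 618 nm; 0% = plate median of compound wells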
PG9 Ab binder = small molecules binding HIV-1 gp120 antibody PG9 | TR-FRET gp120-PG9 antibody binding | inhibition, % at 6.7 µM | 0.43% of 360,000 active | AID 624416; in the data active means inhibition above about 8.5%
MBD2 inh = blocks human MBD2 binding to methylated DNA | Q9UBB5 | TR-FRET, MBD2 binding to methylated oligonucleotide | 0.31% of 370,000 active | inhibition, % at 4.4 µM | AID 686964; in the data active means inhibition above about 13%
Target sequence (Q9UBB5 whole entry, looked up): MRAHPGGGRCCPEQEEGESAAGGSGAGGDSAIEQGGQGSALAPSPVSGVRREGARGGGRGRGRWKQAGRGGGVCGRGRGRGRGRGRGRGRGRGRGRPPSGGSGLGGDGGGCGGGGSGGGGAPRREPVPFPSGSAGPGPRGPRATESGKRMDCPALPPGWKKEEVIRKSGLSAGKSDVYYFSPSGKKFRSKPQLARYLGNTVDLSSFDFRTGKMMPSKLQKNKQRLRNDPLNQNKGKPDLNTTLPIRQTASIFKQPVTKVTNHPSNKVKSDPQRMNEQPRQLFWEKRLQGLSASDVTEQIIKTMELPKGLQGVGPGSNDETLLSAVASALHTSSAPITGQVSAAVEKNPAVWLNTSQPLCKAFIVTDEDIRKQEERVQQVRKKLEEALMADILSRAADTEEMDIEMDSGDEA
UHRF1 binding = blocks human UHRF1 binding to methylated DNA | UHRF1 binding to methylated oligo, TR-FRET | inhibition, % at 4.4 µM | 0.75% of 370,000 active; in the data active means inhibition above about 21%;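 further: UHRF1 SRA domain binding a hemimethylated CpG hairpin DNA probe; 0% = median of test compound wells and 100% = reference inhibitor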
DNMT1 inh = blocks human DNA methyltransferase DNMT1; DNMT1 molecular beacon, Hinp1I cleavage, fluorescence; AID 588458; 0.83% of 360,000 active; inhibition (reported as % activation of signal), % at 10 µM; in the data active means inhibition above about 50%
Active calls of the source: *; i = inactive; · = not tested or not shown. Rows were chosen to be rich in hits. Some 3.5% of all compounds tested hit in one or more screens of this group.

SMILES | rCAG binder | LEDGF integ inh | PG9 Ab binder | MBD2 inh | UHRF1 binding | DNMT1 inh
COc1cccc(C=NNC(=O)C(C)SC(C)C(=O)NN=Cc2cccc(OC)c2)c1 (stereo not given) | 3.7 | 2.9 | -1.1 | -5.8 | -1.3 | -0.2
CC(C)C[C@H]1COc2cccc(F)c2S(=O)(=O)N1Cc1cn(CCC2OCCO2)nn1 | 1.7 | -0.3 | · | 1.1 | -0.1 | ·
CCN1/C(=C/C=C/c2oc3ccc(-c4ccccc4)cc3[n+]2CC)Oc2ccc(-c3ccccc3)cc21 | i | -0.7 | 0.1 | -10.2 | -49.2 | 148.6*
CCOC1=CC(=O)OC(c2ccccc2)C1 (stereo not given) | 3.7 | 0.1 | -0.4 | 4.5 | 0.2 | 6.1
COc1ccc(C)cc1Nc1n[n+](-c2ccccc2)c(-c2ccc(N(C)C)cc2)s1 | 6.2 | -2.3 | -1.0 | -2.3 | -3.4 | 60.0*
Clc1ccc2nc(-c3ccccc3)c(CC3CCCCC3)n2c1 | 2.5 | -9.9 | 0.7 | -0.1 | 0.8 | -0.3
Cc1nn(Cc2ccc(F)cc2)c2sc(C(=O)Nc3nccs3)cc12 | 7.1 | -1.1 | 15.5* | 1.6 | -2.5 | -4.6
O=C(O)CSCC(=O)Nc1ccc(-c2nc3ccccc3s2)cc1 | 39.4* | -4.8 | 0.6 | 0.3 | -1.8 | -7.7
C=CCN(c1ccc(C(=O)NCCN2CCOCC2)cc1)S(C)(=O)=O | -3.7 | 2.8 | -0.3 | -1.7 | 28.7* | -2.5
CCCNC(=O)c1ccc2nc(-c3ccccc3)c(-c3ccccc3)nc2c1 | -2.8 | -2.1 | -0.2 | -4.5 | -0.3 | -2.8
CC12COC3(P(=O)(c4ccccc4)c4ccccc4)CC1CCC23CP(=O)(c1ccccc1)c1ccccc1 (stereo not given) | 0.5 | -1.5 | 0.2 | 11.2 | 22.0* | -0.7
Cc1noc(C)c1S(=O)(=O)NCc1ccc2c(c1)OCO2 | 1.8 | 6.2 | 1.2 | -3.8 | 2.6 | 3.0
CCOC(=O)N1CCN(S(=O)(=O)c2ccc(C(=O)Nc3nnc(CSC)o3)cc2)CC1 | 14.6 | 0.1 | -1.9 | 0.4 | 30.7* | -3.5
O=C(CC[C@H]1O[C@@H](n2ccc(=O)[nH]c2=O)[C@H](O)[C@@H]1O)N[C@H](Cc1ccccc1)C(=O)NCC1CCCO1 (stereo not given in full) | 1.7 | -3.0 | -0.4 | 1.7 | 0.4 | -2.0
Nc1[nH]n2c(=O)cc(-c3ccccc3)nc2c1N=Nc1ccccc1 | 12.9 | 0.3 | 1.3 | 3.7 | 5.8 | -11.5
Cc1c(C(=O)OCC2CCCO2)[nH]c2c1C(=O)CC(c1ccco1)C2 (stereo not given) | · | · | · | · | · | 97.6*
Cc1ccc(-c2nc(C(Cl)Cl)c3ccccc3n2)cc1 | -1.5 | -0.6 | -0.6 | 3.9 | 47.2* | 5.1
CC(C)Nc1ncnc2c1cnn2-c1ccc(Cl)cc1 | 1.9 | 3.3 | -0.7 | 2.1 | -0.1 | 86.1*
COc1cc(NC(=O)CSc2nnnn2Cc2ccc3c(c2)OCO3)cc(OC)c1 | -1.9 | 4.0 | -0.6 | 13.0 | 23.8* | -4.9
Cc1ccc(NC(=S)NC(=O)C2CCCC2)c(Br)c1 | 0.5 | -0.9 | 2.1 | 5.4 | -0.5 | 0.6
CCN(CC)S(=O)(=O)c1ccc(C)c(NC(=O)/C=C/c2cccs2)c1 | 2.5 | 6.5 | -1.7 | 10.4 | 21.7* | 0.9
COc1ccc(S(=O)(=O)Nc2ccc3c(c2)C(=O)N([C@@H](C)CO)C[C@@H](C)[C@H](CN(C)C(=O)CCCN(C)C)OCCCC[C@H](C)O3)cc1 | 7.4 | -1.9 | 0.2 | -4.5 | 29.0* | 6.6
CCc1nnc(NC(=O)c2ccc(S(=O)(=O)N3CCc4ccccc4C3)cc2)s1 | 1.4 | -2.7 | -1.2 | -3.0 | 1.1 | 1.9
CCN(CC1COc2ccccc2O1)S(=O)(=O)c1ccc(C)cc1 (stereo not given) | -1.3 | 3.8 | 0.2 | 8.6 | 25.6* | 11.2
COc1ccc(C(=O)OCC(=O)c2ccc3c(c2)NC(=O)CO3)cc1[N+](=O)[O-] | 0.3 | 3.9 | -1.1 | 0.0 | 0.8 | -1.8
SMILES | rCAG binder | LEDGF integ inh | PG9 Ab binder | MBD2 inh | UHRF1 binding | DNMT1 inh
CCn1cnc2cc(NC(=O)c3ccc(C)cc3)ccc21 | -0.8 | 2.0 | -2.3 | -1.9 | 2.3 | -0.3
Cc1ccc(Cl)cc1NC(=O)CSc1sc2c(O)cc(=O)[nH]c2c1C#N | 35.2* | 1.8 | 0.3 | 4.9 | 6.1 | 15.0
COc1ccc(/C(O)=C2/C(=O)C(=O)N(CCN(C)C)C2c2cccnc2)cc1OC (stereo not given) | -0.1 | 0.0 | -1.0 | 2.6 | 4.2 | 5.5
Cc1ccc(-n2c3c(c(=O)[nH]c2=O)C(NS(=O)(=O)c2ccc(Cl)cc2)(C(F)(F)F)C(=O)N3)cc1 (stereo not given) | 0.0 | 2.1 | -0.5 | 4.4 | 28.4* | 0.6
C#CCNC(=O)C[C@H]1C(=O)N(CCc2ccc(Cl)cc2)C2=CCCC[C@@]21C(=O)OCC | 7.3 | -3.3 | · | 2.2 | -0.8 | ·
O=C(Cn1cnc2sc3c(c2c1=O)CCCC3)NCC(=O)Nc1c(F)cccc1F | -0.3 | 1.2 | -0.8 | 8.9 | 22.2* | -0.4
CC(C)(C)Cc1c(-c2ccc(F)cc2)nc2ccc(Br)cn12 | 0.4 | 0.7 | 2.8 | -3.4 | 20.8* | 23.3
Cc1ccnc(-n2c(C)cc(C=O)c2C)c1 | 0.7 | 4.3 | -1.3 | 4.3 | 23.2* | 0.6
C/C(=N\NC(=O)CSCc1ccc([N+](=O)[O-])cc1)c1ccccc1 | -0.7 | -6.5 | 0.8 | 1.4 | 30.3* | -4.1
COc1cccc(/C=C/C(=O)N2CC(C)OC(C)C2)c1OC (stereo not given) | -2.0 | -1.4 | -0.4 | 4.9 | 0.9 | -2.5
Cc1noc(C)c1-c1ccc(C(=O)NCCC(F)(F)F)c2occc12 | -0.8 | 0.7 | -1.1 | -2.1 | -0.1 | 2.9
COc1ccccc1CN(C)C(=O)c1sccc1-c1ccccc1 | -4.3 | -1.5 | -0.7 | -1.2 | -1.1 | 1.6
COc1cc2c(cc1OC)C(C(=O)Nc1ccc(F)c(Cl)c1)CC(=O)N2 (stereo not given) | 0.5 | -1.5 | 0.2 | 5.3 | 5.3 | 2.5
CC(C)(C)NC(=O)C(c1ccccc1)n1c(=O)c(-c2ccco2)nc2ccccc21 (stereo not given) | 36.3* | 1.3 | 0.3 | -1.7 | -6.0 | ·
CC(=O)Oc1cccc(NC(=O)c2cccc(C(=O)Nc3cccc(OC(C)=O)c3)c2)c1 | 1.1 | -0.5 | -0.9 | 2.4 | -0.2 | -2.9
COCc1c(C(=O)N/N=C/c2ccc(C)o2)nnn1-c1nonc1N | 0.5 | -0.4 | -1.2 | 0.1 | 25.2* | -1.2
COc1ccc(CNc2ncnc3cc(Cl)ccc23)cc1OC | -0.7 | 1.2 | -0.9 | 1.5 | 0.0 | -1.3
O=C1NC(=O)/C(=C/c2cc3c(cc2Br)OCO3)S1 | 19.3 | 3.0 | -1.9 | -4.2 | -3.6 | 1.7
CCCC1CCC2(CC1)CCC2OC(=S)Nc1cccc(Cl)c1 (stereo not given) | · | 3.2 | · | 5.5 | 2.3 | ·
CC(C)C(OC(=O)c1ccco1)C(=O)NCc1ccco1 (stereo not given) | -3.0 | -2.7 | -0.1 | 3.3 | 33.4* | 7.7
COc1ccc(-n2cccc2/C=C2\C(=N)N3N=C(c4ccco4)SC3=NC2=O)cc1 | 51.0* | -0.1 | -1.9 | 2.8 | 4.0 | 90.4*
